PubChem BioAssay AID1768 (National Center for Advancing Translational Sciences (NCATS), 2009)
The whole screen tested about 270,000 compounds, of which about 620 (0.23%) were called active. Entries that show only a call come without a potency. Roughly 12% stayed inconclusive and do not appear here. Calls come from the whole dose curve; as a rule, active = well fitted inhibition curve with a large enough effect in the polarisation, with a control signal flat (not every such curve was filed as active); inconclusive = small, poorly fitted or top-dose-only effect, or effect the other way, or a change in a side signal; inactive = no such curve, though single readings can be large or run the other way; the % refers to the polarisation. Many of the other results were omitted from the sample, so actives are more common in it than they were.

biological target: Menin (Homo sapiens) (UniProt O00255); experiment: qHTS Assay for Inhibitors Targeting the Menin-MLL Interaction in MLL Related Leukemias: Competition With Texas Red Labeled MLL-derived Mutant Peptide; conditions: fluorescence polarization; series mostly up to 61.6 µM
Potency is the fitted concentration of half-maximal effect.

Sequence of Menin (Homo sapiens) (O00255 whole entry, looked up): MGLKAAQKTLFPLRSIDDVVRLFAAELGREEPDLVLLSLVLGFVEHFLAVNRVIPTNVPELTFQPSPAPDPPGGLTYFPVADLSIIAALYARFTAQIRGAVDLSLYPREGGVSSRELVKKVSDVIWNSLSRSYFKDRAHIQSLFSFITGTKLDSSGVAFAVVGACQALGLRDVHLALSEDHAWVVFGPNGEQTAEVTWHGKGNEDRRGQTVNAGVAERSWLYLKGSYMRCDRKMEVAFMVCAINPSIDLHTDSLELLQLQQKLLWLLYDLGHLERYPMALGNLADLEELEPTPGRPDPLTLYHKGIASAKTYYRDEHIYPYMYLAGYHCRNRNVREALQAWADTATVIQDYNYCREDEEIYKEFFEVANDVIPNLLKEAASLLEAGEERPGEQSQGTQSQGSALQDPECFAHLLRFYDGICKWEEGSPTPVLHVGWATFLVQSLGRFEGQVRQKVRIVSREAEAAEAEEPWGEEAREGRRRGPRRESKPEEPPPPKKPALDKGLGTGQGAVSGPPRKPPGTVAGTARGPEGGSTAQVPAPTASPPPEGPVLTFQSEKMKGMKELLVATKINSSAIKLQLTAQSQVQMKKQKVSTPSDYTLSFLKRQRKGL

Row | Structure (SMILES) | Potency | FP activity change, negative = inhibition
1 | O=S(=O)(Nc1cccc(Oc2ccc(Cl)cc2)n1)c1ccc(F)cc1 | inactive | –
2 | CCC(CC)c1nnc(NC(=O)C2CCN(C(=O)c3ccco3)CC2)s1 | inactive | –
3 | Cc1ccc(S(=O)(=O)N(Cc2ccccc2)c2ccccn2)cc1[N+](=O)[O-] | inactive | –
4 | COCCNC(=S)N(CCc1c(C)[nH]c2ccc(C)cc12)Cc1cccnc1 | inactive | –
5 | C=CCn1c(C23CC4CC(CC(C4)C2)C3)n[nH]c1=S | inactive | –
6 | CCOc1ccc(C(C(=O)NC2CCCC2)N(C(=O)c2snc(C(N)=O)c2N)C2CCCC2)cc1 (centres undefined) | inactive | –
7 | COc1ccc(NC(=O)c2cccc3c2C(=O)N(CC2CCCO2)C3)cc1OC (centres undefined) | inactive | –
8 | COc1ccccc1NC(=O)c1cc(N2C(=O)C3C4CCC(C4)C3C2=O)ccc1Cl (centres undefined) | inactive | –
9 | Cc1nc2ccccc2c(=O)n1Cc1ccc([N+](=O)[O-])cc1 | inactive | –
10 | CCCCNC(=O)c1cn(CC)c2cc(N3CCN(C(=O)c4ccco4)CC3)c(F)cc2c1=O | inactive | –
11 | O=S(=O)(NC1CCCCC1N1CCN(c2ccccc2F)CC1)c1ccccc1 (centres undefined) | inactive | –
12 | COc1ccc(CCNC(=O)CSCc2ccc(Br)cc2)cc1OC | inactive | –
13 | O=C(CN1C(=O)COc2ccc(Cl)cc21)N1CCOCC1 | inactive | –
14 | Cc1ccc(O)c(/C=N/NC(=O)COc2ccc3c(C)cc(=O)oc3c2)c1 | inactive | –
15 | O=C1OC2(CCCCC2)CC2=C1C1O[C@](c3ccsc3)(Cc3ccccc31)O2 | – | -0.298% [at 11.7 µM] (inactive)
16 | Cc1ccc(S(=O)(=O)NNC(=O)/C=C/c2cccc(F)c2)cc1 | inactive | –
17 | COc1cc(C(=O)NCc2cc3cc(Cl)ccc3n2C)cc(OC)c1OC | inactive | –
18 | CC(Cc1cccs1)N(Cc1ccc(Cl)cc1)C(=O)c1ccncc1 (centres undefined) | inactive | –
19 | CC(C)C[C@@H](COc1ccccc1)N1CCN(CC(C)C)CCC1=O | inactive | –
20 | CCCC[C@]12Cc3cc(OC)c(OC)cc3C(O1)C1=C(CC3(CCCCC3)OC1=O)O2 | – | -17.1% [at 11.7 µM] (inactive)
21 | CCc1ccc(CN(C)C(=O)C2CCC(=O)N(Cc3cccc(OC)c3)C2)nc1 (centres undefined) | inactive | –
22 | Cc1nn(-c2ccc([N+](=O)[O-])cc2)c(N)c1-c1ccccc1 | inactive | –
23 | COc1cccc(N2C(=O)CN(Cc3ccccc3)C2=S)c1 | inactive | –

Row | Structure (SMILES) | Potency | FP activity change, negative = inhibition
24 | C=CCn1c(SCC(=O)NC)nnc1C12CC3CC(CC(C3)C1)C2 | inactive | –
25 | COc1ccc(N2CCN(C(=O)[C@@H](NC(=O)c3cc(OC)cc(OC)c3)C(C)C)CC2)cc1 | inactive | –
26 | COc1ccc(C)cc1Nc1n[n+](-c2ccccc2)c(-c2cccc(Cl)c2Cl)s1 | inactive | –
27 | CCC(=O)c1cn(CCOc2ccccc2OC)c2ccccc12 | inactive | –
28 | Cc1ccc(S(=O)(=O)c2nc(-c3cccs3)oc2NCc2cccnc2)cc1 | inactive | –
29 | CCc1ccc(C(CNc2nc(C(F)(F)F)nc3ccccc23)N(C)C)cc1 (centres undefined) | inactive | –
30 | CCN(CC)c1ccc(C(=O)Nn2c(C)nc3ccccc3c2=O)cc1 | inactive | –
31 | O=C(NCC1CC1)C1(C(F)(F)F)C/C(=C\CCO)CCCO1 (centres undefined) | inactive | –
32 | CC(CC(=O)N1CCN(c2ccccc2)CC1)S(=O)(=O)c1ccc2c(c1)NC(=O)CS2 (centres undefined) | inactive | –
33 | CCOCCCn1c(SCC(=O)Nc2cc(OC)ccc2OC)nc2ccccc2c1=O | inactive | –
34 | O=C1CCN(Cc2ccccc2)CCN1[C@H](CSc1ccccc1)c1ccccc1 | inactive | –
35 | COc1ccc(OC)c(CNC(=O)Cn2nc(C)c3c(C)n(-c4ccc(C)cc4)nc3c2=O)c1 | inactive | –
36 | CC(C)(O)C#Cc1ccc(CN2CCC(CO)(CCc3ccccc3)CC2)cc1 | inactive | –
37 | COc1ccc(-c2nc3c(s2)CCc2onc(-c4ccc(OC)cc4)c2-3)cc1 | inactive | –
38 | COc1ccc2[nH]c(C(=O)N/N=C/c3cc(OC)c(OC)c(OC)c3)cc2c1 | inactive | –
39 | CCN(CC)/[N+]([O-])=N/Oc1cc(O/[N+]([O-])=N/N2CCCC2CO)c([N+](=O)[O-])cc1[N+](=O)[O-] (centres undefined) | inactive | –
40 | COC(=O)c1ccccc1NC(=O)C1CCN(C(=O)N2CCOc3ccccc32)CC1 | inactive | –
41 | COc1ccccc1N1CCN(S(=O)(=O)CCNC(=O)c2ccc(OC(C)C)cc2)CC1 | inactive | –
42 | Cc1nc(-c2ccc(NC(=O)c3cccs3)cc2)cs1 | 25.1 µM (active) | –
43 | COc1cc(OC)c2c(C)cc(=O)oc2c1C(CCN1CCCCC1)c1ccc(N(C)C)cc1 (centres undefined) | inactive | –
44 | Cc1c(C)c2c(OCC(=O)NCCCO)cc3c(c2oc1=O)CCC(C)(C)O3 | inactive | –
45 | CCCN1CCC(=O)N(C(CSc2ccc(C)cc2)Cc2ccccc2)CC1 (centres undefined) | inactive | –
46 | COc1ccc(C2/C=C\CN(C(=O)c3ccc(C)cc3)C(Cc3ccccc3)C(=O)N2Cc2ccc(F)cc2)cc1 (centres undefined) | inactive | –

Row | Structure (SMILES) | Potency | FP activity change, negative = inhibition
47 | c1cnc(Nc2nc(-c3ccc4ccccc4c3)cs2)nc1 | 17.8 µM (active) | –
48 | CCOC(=O)c1ccc(NC(=O)c2ccc(NC(=O)C3CCCO3)cc2)cc1 (centres undefined) | inactive | –
49 | CC1CCCCC1NC(=O)CCS(=O)(=O)c1ccc2c(c1)NC(=O)CO2 (centres undefined) | inactive | –
50 | COc1ccc(-c2nc3ccccc3c(=O)n2CCc2ccc(O)cc2)cc1 | inactive | –
51 | CCN(C(=O)C1CCCN(c2nc(-c3ccc(OC)cc3)no2)C1)c1ccc(OC)cc1 (centres undefined) | inactive | –
52 | O=C(COC(=O)c1c2c(nc3ccccc13)/C(=C\c1cccs1)CCC2)Nc1ccccc1Cl | 14.1 µM (active) | –
53 | COc1ccc(C2CC(O)(c3ccccc3)Oc3cc(C)cc(C)c32)cc1 (centres undefined) | inactive | –
54 | COc1ccc(Cn2c(=S)[nH]c3cc(C(=O)NCCCN4CCOCC4)ccc3c2=O)cc1 | inactive | –
55 | Cc1ccccc1Nc1nc(-c2cccnc2)cs1 | inactive | –
56 | COc1ccc(NC(=O)CN2C(=O)CSc3ccc(S(=O)(=O)N4CCC(C)CC4)cc32)cc1 | inactive | –
57 | CC(C)C[C@H]1CN=C(Nc2ccccc2)N1CC1CCCCC1 | inactive | –
58 | COCCNc1ncnc2ccc(-c3cccnc3)cc12 | 31.6 µM (active) | –
59 | COc1ccc(NC(=O)c2sc3nc(C)nc(N4CCN(c5ccccn5)CC4)c3c2C)c(OC)c1 | inactive | –
60 | COc1cc(/C=C2\CCCc3c2nc2ccccc2c3C(=O)O)cc(Cl)c1O | inactive | –
61 | COc1cccc(/C=C2\Sc3ccc(C(=O)NCC4CCCO4)cc3N(C)C2=O)c1 (centres undefined) | inactive | –
62 | CC1CC(C)CN(CCCNC(=O)c2csc3c2CCCCC3)C1 (centres undefined) | inactive | –
63 | CC(=O)N(Cc1cc(=O)[nH]c2ccccc12)c1ccc(C)cc1C | inactive | –
64 | CCOc1ccccc1NC(=S)NC(=O)CCc1ccccc1 | inactive | –
65 | COc1ccc(CSc2nnnn2-c2ccc(O)cc2)cc1F | inactive | –
66 | Cc1ccc(N2CCN(C(=O)c3cccs3)CC2)c(C)c1 | inactive | –
67 | O=C1CN(Cc2ccccc2)S(=O)(=O)c2ccccc21 | inactive | –
68 | COc1ccc(NC(=O)c2cc(-c3cc(OC)c(OC)c(OC)c3)nc3ccccc23)c(OC)c1 | inactive | –
69 | Cn1nccc1C(=O)N1CCCC(C(=O)c2ccc(Oc3ccccc3)cc2)C1 (centres undefined) | inactive | –

Row | Structure (SMILES) | Potency | FP activity change, negative = inhibition
70 | CC(=O)N1CCOc2ccc(S(=O)(=O)N3CCN(c4cccc(C(F)(F)F)c4)CC3)cc21 | inactive | –
71 | O=C(NNC(=O)c1cc2c(s1)CCCC2)c1ccccc1 | inactive | –
72 | Cc1cc(C)nc(N/N=C/c2c(CO)cnc(C)c2O)n1 | inactive | –
73 | CCOCCCNc1nc(-c2ccccc2)nc2ccccc12 | inactive | –
74 | CCC1Sc2ccc(S(=O)(=O)CCC(=O)NCc3cccs3)cc2NC1=O (centres undefined) | inactive | –
75 | CC1C(=O)C(C)C(c2ccc(O)cc2)NC1c1ccc(O)cc1 (centres undefined) | inactive | –
76 | COc1ccc(CNc2ncnc3ccc(-c4cccnc4)cc23)c(OC)c1 | inactive | –
77 | CC1CCN(C2=NC(=O)/C(=C/c3ccc(O)cc3)S2)CC1 | inactive | –
78 | CCCCc1cc(=O)oc2c(C)c(OCC(=O)N3CCC(C(N)=O)CC3)ccc12 | inactive | –
79 | O=C(NCCCO)c1cc2c([nH]c3ccccc32)c(-c2ccc(F)cc2)n1 | inactive | –
80 | COCCNC(=O)COc1ccc(N(C)S(=O)(=O)c2ccc3ccccc3c2)cc1 | inactive | –
81 | Cc1cc2oc(=O)cc(CN(C)Cc3ccc(OC(F)F)cc3)c2cc1Cl | inactive | –
82 | CN(C)c1ccc(N/C=C/C(=O)C(F)(F)F)cc1 | 28.2 µM (active) | –
83 | CCOC(=O)c1csc(CCNC(=O)c2oc3c(Cl)cc(C)cc3c2C)n1 | inactive | –
84 | O=C(NCCc1c[nH]c2ccccc12)C1CCN(Cc2ccc(Br)cc2)CC1 | inactive | –
85 | O=C(NCCc1ccccc1Cl)C1CCC(=O)N(CCCc2ccccc2)C1 (centres undefined) | inactive | –
86 | CCCCC(C(=O)NC(C)(C)C)N(Cc1ccccc1)C(=O)c1snc(C(N)=O)c1N (centres undefined) | inactive | –
87 | Cc1c(CN2CC[C@@H](N3CCN(c4ccccn4)CC3)[C@H](O)C2)[nH]c2ccc(F)cc12 | inactive | –
88 | Cc1cc2c(c(=O)n1Cc1ccccc1)C1O[C@](CCCCN3C(=O)c4ccccc4C3=O)(Cc3ccccc31)O2 | – | 12.4% [at 11.7 µM] (inactive)
89 | CNc1nc2c(C)cccn2c(=O)c1C=Nc1ccc(OC)cc1 | inactive | –
90 | Cc1c(C(=O)NCC(c2ccco2)N2CCCC2)oc2ccc(Cl)cc12 (centres undefined) | inactive | –
91 | CCn1cc(CN2CCN(CC(C)(C)C)C(CCO)C2)c2ccccc21 (centres undefined) | inactive | –
92 | O=c1[nH]n(-c2ccc([N+](=O)[O-])cc2)c(=O)c2ccccc12 | 31.6 µM (active) | –

Row | Structure (SMILES) | Potency | FP activity change, negative = inhibition
93 | Cc1cc(=O)oc2c(C)c(OC(C)C(=O)NC3CCN(Cc4ccccc4)CC3)ccc12 (centres undefined) | inactive | –
94 | Cc1nnc(NC(=O)C(c2ccccc2)c2ccccc2)s1 | inactive | –
95 | CCc1ccc(NC(=O)C(=O)NNC(=O)c2cccs2)cc1 | inactive | –
96 | FC(F)(F)c1nnc2c3ccccc3c(Cl)nn12 | inactive | –
97 | Cc1ccccc1CN1CCC(C(=O)Nc2ccc(Oc3cccnc3)cc2)CC1 | inactive | –
98 | CC(C)(COC(=O)Nc1ccccc1)COC(=O)Nc1ccccc1 | inactive | –
99 | COC(=O)C(CC(C)C)NS(=O)(=O)c1cc(Br)ccc1Br (centres undefined) | inactive | –
100 | Cc1ccc(N(Cc2ccccc2O)C(=O)c2ccccc2F)cc1 | inactive | –
101 | CC1Sc2ccc(S(=O)(=O)CCC(=O)NCc3ccccc3Cl)cc2NC1=O (centres undefined) | inactive | –
102 | COc1cc(OC)c2c(c1C(CCN1CCCCC1)c1ccc(N(C)C)cc1)OC(=O)CC2c1ccc(N(C)C)cc1 (centres undefined) | inactive | –
103 | O=C(COC(=O)c1cccs1)Nc1ccccc1Cl | inactive | –
104 | Cc1ccc(C(=O)Nc2nnc(-c3cccs3)s2)cc1C | 10 µM (active) | –
105 | CCOc1ccc(NC(=O)c2nc(SCC)ncc2Cl)cc1 | inactive | –
106 | O=C(O)Cc1ccc(NC(=O)c2cccs2)cc1 | inactive | –
107 | NS(=O)(=O)c1ccc(CNC(=O)c2cccc(Oc3ccccc3)c2)cc1 | inactive | –
108 | O=C(/C=C/Nc1ccccc1OC(F)(F)F)C(F)(F)F | inactive | –
109 | Cc1noc(C)c1-c1ccc2ncnc(NCc3ccc4[nH]ccc4c3)c2c1 | inactive | –
110 | O=C(NCCc1cccc(F)c1)C1CCCN(c2nc3ccccc3s2)C1 (centres undefined) | inactive | –
111 | CCCN1CC=C2C(C#N)=C(N)C(C#N)(C#N)C(c3cc(OC)ccc3OC)C2C1 (centres undefined) | inactive | –
112 | Cc1ccc(C(=O)Oc2coc(CSc3nnc(NC(=O)c4cccs4)s3)cc2=O)cc1C | inactive | –
113 | Cc1cccn2c(=O)c(/C=C3\SC(=S)N(CC(C)C)C3=O)c(NCCCOC(C)C)nc12 | 28.2 µM (active) | –
114 | C=C1CCN(C(CC(C)C)C(=O)NCc2cc(OC)c(OC)c(OC)c2)S(=O)(=O)c2ccccc21 (centres undefined) | inactive | –
